Assay results taken from PubChem BioAssay (Tox21).
Inconclusive results are not listed. Entries that show only a call come without a potency. The source made the active and inactive calls. Unless noted, the call rests on the fitted dose curve; in most records, active means well fitted curve in the direction sought with a large enough effect in the repeat runs; inconclusive means weak or mixed curves; inactive means no such curve, though single readings can be large; an effect the other way counts as inactive or inconclusive.

Key:
[1] = qHTS assay to identify small molecule antagonists of the estrogen receptor alpha (ER-alpha) signaling pathway using the BG1 cell line in the presence of 0.1 nM 17-beta-estradiol - cell viability counter screen (AID 1259241); further: nearly all actives have a fitted effect of over 40% in size; further: potency means the concentration at half of the fitted maximal effect
Procedure, shortened: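 VM7Luc4E2 cells (endogenous full-length ER-alpha, 4xERE-luciferase), cultured 5 days in charcoal-stripped serum, exposed to compounds with 0.1 nM 17beta-estradiol (final) for 22 hr at 37C. Viability read in same wells as live-cell protease fluorescence after 30 min.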

[2] = qHTS assay to identify small molecule HDAC inhibitors (AID 1259364);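 further: wild-type HCT-116 cells with endogenous class I/II HDAC activity; top concentration of the series differs between compounds; nearly all actives have a fitted effect of over 45% in size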
Procedure, shortened: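 After a 2 hr compound incubation (37C, 5% CO2), HCT-116 cells seeded at 1,500/well the day before received HDAC-Glo reagent; signal read as luminescence after 30 min at room temperature.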

[3] = qHTS assay to identify small molecule HDAC inhibitors - cell viability counter screen (AID 1259365); further: series mostly up to about 92 µM; nearly all actives have a fitted effect of over 50% in size
Procedure, shortened: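 Wild-type HCT-116 cells, 1,500/well, cultured overnight, then compound-treated 2 h at 37 C. Viability measured as ATP luminescence with CellTiter-Glo after 30 min at room temperature.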

[4] = qHTS assay to identify small molecule agonists of the sonic hedgehog signaling (Shh) pathway - cell viability counter screen (AID 1259366); further: nearly all actives have a fitted effect of over 50% in size; further: potency means the concentration at half of the fitted maximal effect
Procedure, shortened: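 NIH/3T3-derived Gli1-Luc reporter cells, 2,000 per well, received compound after 4 h and were treated about 23 h at 37C. Viability measured in the same wells by CellTiter-Fluor fluorescence after 1 h.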

[5] = qHTS assay to identify small molecule agonists of the sonic hedgehog signaling (Shh) pathway (AID 1259368; calls by dose curve;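 further: NIH/3T3-derived 3T3Gli1-Luc cells carrying a stable Gli1-driven firefly luciferase reporter; series mostly up to about 92 µM; nearly all actives have a fitted effect of over 15% in size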)
Procedure, shortened: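 Stable NIH/3T3 Gli1-Luc reporter clone; 24 hr cpd exposure after a 4 hr settling period; luminescence endpoint.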

[6] = qHTS assay to identify small molecule antagonists of the sonic hedgehog signaling (Shh) pathway (AID 1259369; calls by dose curve; further: nearly all actives have a fitted effect of over 45% in size; further: potency means the concentration at half of the fitted maximal effect)
Procedure, shortened: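 Gli1 transcriptional reporter (firefly Luc) in NIH/3T3 background, conditioned-medium activated. 24hr exposure, luminescence endpoint.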

[7] = molecular target: Estrogen receptor beta (Homo sapiens) (UniProt Q92731); assay: qHTS assay to identify small molecule antagonists of the estrogen receptor beta (ER-beta) signaling pathway (AID 1259378; active means well fitted inhibition curve with a large enough effect in the signal ratio in the repeat runs, not every such curve was filed as active; the % refers to the signal ratio; further: potency means the concentration at half of the fitted maximal effect)
Chain of Estrogen receptor beta (Homo sapiens) (Q92731 whole entry, looked up): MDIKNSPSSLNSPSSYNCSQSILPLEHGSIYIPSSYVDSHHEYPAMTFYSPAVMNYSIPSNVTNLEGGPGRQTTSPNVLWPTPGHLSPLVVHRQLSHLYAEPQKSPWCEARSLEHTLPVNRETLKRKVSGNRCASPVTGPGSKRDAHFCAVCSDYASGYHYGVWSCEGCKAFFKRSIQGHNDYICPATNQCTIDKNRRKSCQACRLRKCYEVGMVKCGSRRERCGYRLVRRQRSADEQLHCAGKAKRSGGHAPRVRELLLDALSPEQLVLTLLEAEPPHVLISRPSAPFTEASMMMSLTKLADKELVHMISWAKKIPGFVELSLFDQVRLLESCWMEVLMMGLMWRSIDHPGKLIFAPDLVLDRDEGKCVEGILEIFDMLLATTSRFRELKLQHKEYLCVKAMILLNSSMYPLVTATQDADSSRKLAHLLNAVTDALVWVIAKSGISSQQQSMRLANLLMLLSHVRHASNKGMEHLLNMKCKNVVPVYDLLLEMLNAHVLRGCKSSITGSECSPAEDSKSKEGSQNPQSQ
Procedure, shortened: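 ER-beta-UAS-bla HEK293T cells in 2% charcoal-stripped FBS medium treated with compound plus 1nM final 17-beta-estradiol for 16 hr at 37C. Beta-lactamase reporter read by FRET substrate fluorescence after 2 hours at room temperature.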

[8] = qHTS assay to identify small molecule agonists of the androgen receptor (AR) signaling pathway in the presence of an antagonist - cell viability counter screen (AID 1259379); further: nearly all actives have a fitted effect of over 25% in size; further: potency means the concentration at half of the fitted maximal effect
Procedure, shortened: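 Counter screen for cell viability run in parallel with the AR agonist-mode luciferase assay. MDA-kb2 cells were co-treated with nilutamide (3.0uM final) and compounds, then incubated 16 hr at 37C, and CellTiter-Fluor fluorescence was measured.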

[9] = qHTS assay to identify small molecule agonists of the estrogen receptor beta (ER-beta) signaling pathway - cell viability counter screen (AID 1259380); further: nearly all actives have a fitted effect of over 30% in size; further: potency means the concentration at half of the fitted maximal effect
Procedure, shortened: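 In this qHTS counter screen, HEK293T cells carrying an ER-beta/UAS beta-lactamase reporter, grown in 2% charcoal-stripped FBS, received compound for 16 hr; ATP-based CellTiter-Glo luminescence was then read after 30 min at room temperature.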

[10] = qHTS assay to identify small molecule agonists or antagonists of the thyroid stimulating hormone receptor (TSHR) signaling pathway - wild type cell line counter screen (AID 1259384; calls by dose curve)
Procedure, shortened: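 Wild-type Hek293 cells, 800/well, 18 h at 37C, then compound with Ro20-1724 for 30 min RT. cAMP by HTRF (cAMP-d2/anti-cAMP cryptate), 1 h RT, fluorescence read. 15 concentrations, triplicates.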

[11] = qHTS assay to identify small molecule antagonists of the sonic hedgehog signaling (Shh) pathway - cell viability counter screen (AID 1259367); further: nearly all actives have a fitted effect of over 55% in size; further: potency means the concentration at half of the fitted maximal effect
Procedure, shortened: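 Tox21 library chemicals were tested on a Gli1-Luc NIH/3T3 clone (2,000 cells/well) stimulated by conditioned medium; viability was quantified as fluorescence from CellTiter-Fluor reagent added at 23 hr.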

[12] = molecular target: Estrogen receptor beta (Homo sapiens) (UniProt Q92731); assay: qHTS assay to identify small molecule agonists of the estrogen receptor beta (ER-beta) signaling pathway (AID 1259377; active means well fitted activation curve with a large enough effect in the signal ratio in the repeat runs, not every such curve was filed as active; the % refers to the signal ratio)
Procedure, shortened: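 ER-beta-UAS-bla HEK293T cells in medium with 2% charcoal-stripped FBS were exposed to compounds for 16 h at 37C. Beta-lactamase reporter activity was read as fluorescence after 2 h with LiveBLAzer B/G FRET substrate at room temperature.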

[13] = qHTS assay to identify small molecule antagonists of the estrogen receptor beta (ER-beta) signaling pathway - cell viability counter screen (AID 1259382); further: nearly all actives have a fitted effect of over 55% in size; further: potency means the concentration at half of the fitted maximal effect
Procedure, shortened: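 HEK293T ER-beta-UAS-bla, 2% charcoal-stripped FBS; compounds + 1nM E2 16 hr 37C; CellTiter-Glo luminescence, 30 min RT.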

[14] = molecular target: Thyrotropin receptor (Homo sapiens) (UniProt P16473); assay: qHTS assay to identify small molecule antagonists of the thyroid stimulating hormone receptor (TSHR) signaling pathway (AID 1259385; calls by dose curve; further: nearly all actives have a fitted effect of over 20% in size; further: potency means the concentration at half of the fitted maximal effect)
Chain of Thyrotropin receptor (Homo sapiens) (P16473 whole entry, looked up): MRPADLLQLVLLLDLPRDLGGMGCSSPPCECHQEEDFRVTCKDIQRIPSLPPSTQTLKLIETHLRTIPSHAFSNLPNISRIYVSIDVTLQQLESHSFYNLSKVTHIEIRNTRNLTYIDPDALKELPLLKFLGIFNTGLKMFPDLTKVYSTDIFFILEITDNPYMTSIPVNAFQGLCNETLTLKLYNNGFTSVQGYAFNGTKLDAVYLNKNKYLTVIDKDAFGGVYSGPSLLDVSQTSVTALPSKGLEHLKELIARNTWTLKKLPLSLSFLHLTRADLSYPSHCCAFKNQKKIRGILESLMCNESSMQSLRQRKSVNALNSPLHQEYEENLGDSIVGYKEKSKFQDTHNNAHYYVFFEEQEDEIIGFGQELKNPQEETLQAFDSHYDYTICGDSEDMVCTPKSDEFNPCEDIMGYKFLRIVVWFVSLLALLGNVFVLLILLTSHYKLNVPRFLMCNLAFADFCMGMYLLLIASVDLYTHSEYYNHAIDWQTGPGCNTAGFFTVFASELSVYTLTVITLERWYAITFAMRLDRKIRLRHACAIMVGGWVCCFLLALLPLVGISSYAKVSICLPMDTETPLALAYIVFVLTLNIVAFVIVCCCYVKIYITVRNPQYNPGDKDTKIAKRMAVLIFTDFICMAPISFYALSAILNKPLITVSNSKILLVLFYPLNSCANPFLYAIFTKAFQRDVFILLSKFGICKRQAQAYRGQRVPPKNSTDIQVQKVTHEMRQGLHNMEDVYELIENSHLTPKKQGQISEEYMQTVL
Procedure, shortened: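 TSHR-HEK293 cells (800/well) plated 18 h, then compounds with Ro20-1724 and TSH at 1.5 ng/mL final, 30 min at room temperature. cAMP quantified by HTRF (cAMP-d2/anti-cAMP-cryptate, 1 h); 15 concentrations in triplicate.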

[15] = qHTS assay to identify small molecule phospholipidosis (PLD) inducers (AID 1259344; active means well fitted curve in the direction sought with a large enough effect; an effect the other way counts as inactive or inconclusive; further: potency means the concentration at half of the fitted maximal effect)
Procedure, shortened: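 Image-based: LipidTOX Red pit count/intensity per well and per cell; HepG2, 24 h compound at 37 C, PFA fixation, Hoechst counterstain.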

[16] = molecular target: Androgen receptor (Homo sapiens) (UniProt P10275); assay: qHTS assay to identify small molecule agonists of the androgen receptor (AR) signaling pathway in the presence of an antagonist (AID 1259381; calls by dose curve; further: nearly all actives have a fitted effect of over 15% in size)
Chain of Androgen receptor (Homo sapiens) (P10275 whole entry, looked up): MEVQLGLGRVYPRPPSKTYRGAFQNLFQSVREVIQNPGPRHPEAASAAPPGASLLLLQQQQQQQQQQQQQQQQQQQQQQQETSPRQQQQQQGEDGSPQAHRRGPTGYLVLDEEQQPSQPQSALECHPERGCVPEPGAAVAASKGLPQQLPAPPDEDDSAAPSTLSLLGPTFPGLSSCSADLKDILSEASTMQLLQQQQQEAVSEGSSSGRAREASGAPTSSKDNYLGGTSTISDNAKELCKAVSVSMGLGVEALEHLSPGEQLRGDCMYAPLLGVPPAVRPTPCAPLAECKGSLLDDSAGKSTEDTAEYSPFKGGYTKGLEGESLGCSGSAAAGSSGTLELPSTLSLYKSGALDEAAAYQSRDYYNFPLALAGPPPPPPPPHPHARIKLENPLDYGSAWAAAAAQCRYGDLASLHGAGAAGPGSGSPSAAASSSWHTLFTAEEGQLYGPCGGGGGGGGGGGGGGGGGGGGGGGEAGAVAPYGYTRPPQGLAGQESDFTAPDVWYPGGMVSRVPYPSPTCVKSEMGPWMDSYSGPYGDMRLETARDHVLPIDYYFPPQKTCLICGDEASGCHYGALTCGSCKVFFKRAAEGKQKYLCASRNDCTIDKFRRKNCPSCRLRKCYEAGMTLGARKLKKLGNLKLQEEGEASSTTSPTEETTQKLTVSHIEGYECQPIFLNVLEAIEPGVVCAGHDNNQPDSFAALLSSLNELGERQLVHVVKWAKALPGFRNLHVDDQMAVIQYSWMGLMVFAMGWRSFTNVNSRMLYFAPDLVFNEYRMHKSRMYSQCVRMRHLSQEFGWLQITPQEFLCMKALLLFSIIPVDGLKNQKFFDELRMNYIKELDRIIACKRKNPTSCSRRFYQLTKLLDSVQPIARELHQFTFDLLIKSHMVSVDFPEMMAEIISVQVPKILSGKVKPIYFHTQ
Procedure, shortened: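 AR antagonist background: nilutamide 3.0uM final. Cell line: MDA-kb2, MMTV-driven luciferase, responsive to both AR and GR. Exposure 16hr, 37C, no CO2; ONE-Glo luminescence.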

[17] = qHTS assay to identify small molecule antagonists of the androgen receptor (AR) signaling pathway using the MDA cell line in the presence of 0.5 nM R1881 - cell viability counter screen (AID 1259242); further: nearly all actives have a fitted effect of over 45% in size
Procedure, shortened: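 Human breast carcinoma MDA-kb2 cells, cultured without CO2, receive compounds alongside 0.5 nM (final) R1881 agonist. After 16 hr at 37C, viability is taken as live-cell protease signal.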

[18] = molecular target: Androgen receptor (Homo sapiens) (UniProt P10275); assay: qHTS assay to identify small molecule antagonists of the androgen receptor (AR) signaling pathway using the MDA cell line in the presence of 0.5 nM R1881 (AID 1259243); further: potency means the concentration at half of the fitted maximal effect; nearly all actives have a fitted effect of over 50% in size
Procedure, shortened: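 Cells: MDA-kb2 (MMTV-luc). Stimulus: 0.5 nM R1881. Time: 16 hr, 37C, no CO2. Detection: ONE-Glo luminescence after 30 min at RT.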

[19] = molecular target: Estrogen receptor (Homo sapiens) (UniProt P03372); assay: qHTS assay to identify small molecule antagonists of the estrogen receptor alpha (ER-alpha) signaling pathway using the BG1 cell line in the presence of 0.1 nM 17-beta-estradiol (AID 1259244); further: nearly all actives have a fitted effect of over 50% in size; further: potency means the concentration at half of the fitted maximal effect
Chain of Estrogen receptor (Homo sapiens) (P03372 whole entry, looked up): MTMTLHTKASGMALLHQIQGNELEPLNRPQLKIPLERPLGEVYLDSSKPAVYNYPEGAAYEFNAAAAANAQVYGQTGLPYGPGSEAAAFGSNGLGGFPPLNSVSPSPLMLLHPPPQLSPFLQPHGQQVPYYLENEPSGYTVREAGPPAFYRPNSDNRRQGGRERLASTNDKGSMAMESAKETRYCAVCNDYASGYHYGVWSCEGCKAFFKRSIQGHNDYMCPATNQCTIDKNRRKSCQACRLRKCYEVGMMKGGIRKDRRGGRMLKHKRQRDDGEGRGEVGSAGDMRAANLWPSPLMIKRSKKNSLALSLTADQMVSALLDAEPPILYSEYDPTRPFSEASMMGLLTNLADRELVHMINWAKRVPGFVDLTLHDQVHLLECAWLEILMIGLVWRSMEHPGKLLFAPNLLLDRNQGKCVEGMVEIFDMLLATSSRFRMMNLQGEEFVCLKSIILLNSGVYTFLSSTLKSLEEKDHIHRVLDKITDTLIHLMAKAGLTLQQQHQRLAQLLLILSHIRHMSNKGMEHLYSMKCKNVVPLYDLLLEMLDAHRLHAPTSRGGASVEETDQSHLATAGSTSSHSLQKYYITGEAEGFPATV
Procedure, shortened: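 Seeding of stripped-serum-adapted VM7Luc4E2 cells, 24 h attachment, compound transfer, then 0.1 nM final 17beta-estradiol; after 22 h incubation, ONE-Glo reagent and luminescence reading.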

[20] = molecular target: Estrogen receptor (Homo sapiens) (UniProt P03372); assay: qHTS assay to identify small molecule agonists of the estrogen receptor alpha (ER-alpha) signaling pathway in the presence of an antagonist (AID 1259383; calls by dose curve; further: top concentration of the series differs between compounds; nearly all actives have a fitted effect of over 15% in size)
Procedure, shortened: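 ER-alpha agonism measured under antagonist challenge: 10.0nM ICI-182,780 (final) plus compound, 15 concentrations, 22hr, VM7Luc4E2 ERE-luciferase cells. Read by luminescence.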

Row | Structure (SMILES) | Potency [1] | Potency [2] | Potency [3] | Potency [4] | Potency [5] | Potency [6] | Potency [7] | Potency [8] | Potency [9] | outcome [10] | Potency [11] | Potency [12] | Potency [13] | Potency [14] | Potency [15] | Potency [16] | Potency [17] | Potency [18] | Potency [19] | Potency [20]
1 | CC(C)c1ccc2c(c1)CC[C@H]1[C@](C)(CN)CCC[C@]21C | inactive | inactive | inactive | 48.6 µM (active) | inactive | 15.4 µM (active) | 61.1 µM (active) | 43.3 µM (active) | 54.5 µM (active) | inactive | – | – | – | – | – | – | – | – | – | –
2 | CC(C)(C)c1ccc(C(=O)O)cc1 | inactive | inactive | inactive | inactive | inactive | inactive | – | inactive | inactive | inactive | inactive | inactive | inactive | inactive | – | – | – | – | – | –
3 | COc1cc(-c2ccc(N=C=O)c(OC)c2)ccc1N=C=O | inactive | inactive | inactive | inactive | inactive | inactive | inactive | inactive | inactive | – | inactive | inactive | inactive | – | – | – | – | – | – | –
4 | CN1CCC(Nc2ncc3ncnc(Nc4ccc(F)c(Cl)c4)c3n2)CC1 | inactive | inactive | inactive | 29.8 µM (active) | inactive | 6.68 µM (active) | – | inactive | 11.9 µM (active) | inactive | – | – | – | 29.8 µM (active) | 11.2 µM (active) | inactive | – | – | – | –
5 | CCCC(=O)OC[C@@H](OC(=O)CCC)[C@@H](OC(=O)CCC)[C@H](Cn1c2nc(=O)[nH]c(=O)c-2nc2cc(C)c(C)cc21)OC(=O)CCC | – | inactive | inactive | – | inactive | 2.37 µM (active) | – | inactive | 16.8 µM (active) | inactive | – | – | inactive | inactive | inactive | inactive | inactive | 16.8 µM (active) | 26.6 µM (active) | inactive
6 | O=C1C=CC(=O)N1c1ccc(Cc2ccc(N3C(=O)C=CC3=O)cc2)cc1 | inactive | – | inactive | 7.7 µM (active) | inactive | – | – | 48.6 µM (active) | 48.6 µM (active) | inactive | 21.7 µM (active) | – | – | 48.6 µM (active) | – | – | – | – | – | –
7 | Nc1ccc2cc(S(=O)(=O)O)cc(O)c2c1N=Nc1ccccc1C(F)(F)F | 30.6 µM (active) | inactive | inactive | – | inactive | inactive | inactive | 30.6 µM (active) | inactive | – | – | inactive | inactive | – | – | – | – | – | – | –
8 | COc1ccc(CN2CCN(C(c3ccc(F)cc3)c3ccc(F)cc3)CC2)c(OC)c1OC | inactive | inactive | inactive | – | inactive | 29.8 µM (active) | – | 26.6 µM (active) | 11.9 µM (active) | inactive | – | – | 10.6 µM (active) | – | – | – | – | – | – | –
9 | O=[N+]([O-])c1cc([N+](=O)[O-])c2ccc(S(=O)(=O)O)cc2c1O | 27.1 µM (active) | – | inactive | 13.6 µM (active) | – | – | – | 21.6 µM (active) | inactive | – | 8.58 µM (active) | – | inactive | – | – | – | – | – | – | –
10 | C1CCCC1 | inactive | inactive | inactive | inactive | inactive | inactive | inactive | inactive | inactive | inactive | inactive | inactive | – | inactive | – | – | – | – | – | –
11 | Cc1cc2c(cc1C(F)(F)F)N(C(=O)Nc1ccc(Oc3cccnc3C)nc1)CC2 | inactive | inactive | inactive | inactive | inactive | – | 19.6 µM (active) | 55.3 µM (active) | – | – | inactive | – | inactive | – | – | – | – | – | 31.1 µM (active) | –
12 | CN1CCN(CCC(=O)N2c3ccccc3Sc3ccc(C(F)(F)F)cc32)CC1 | inactive | inactive | inactive | – | inactive | 3.35 µM (active) | 21.1 µM (active) | 29.8 µM (active) | 13.3 µM (active) | inactive | – | – | – | – | – | inactive | – | – | inactive | inactive
13 | C/C(=C(/OCCOc1ccc(Cl)cc1)c1ccc(Cl)cc1Cl)n1ccnc1 | inactive | inactive | inactive | inactive | inactive | – | 13.3 µM (active) | inactive | 15 µM (active) | inactive | inactive | inactive | – | inactive | – | – | – | – | – | –
14 | C=CC(=O)OCCn1c(=O)n(CCOC(=O)C=C)c(=O)n(CCOC(=O)C=C)c1=O | 48.6 µM (active) | inactive | – | 10.9 µM (active) | inactive | 5.45 µM (active) | – | 21.7 µM (active) | – | inactive | 21.7 µM (active) | – | – | inactive | – | – | – | – | – | –
15 | CCN(CC)CCCC(C)Nc1c2ccc(Cl)cc2nc2ccc(OC)cc12 (stereo not drawn) | inactive | – | – | – | inactive | 29.8 µM (active) | – | 11.9 µM (active) | 6.68 µM (active) | – | inactive | – | – | – | – | – | – | – | – | –
16 | CCCC/C=C/CCCCO | inactive | inactive | inactive | inactive | inactive | inactive | – | inactive | – | inactive | inactive | – | inactive | inactive | – | – | – | – | inactive | inactive
17 | Cc1[nH]cnc1C[C@H]1CCc2c(C)c3ccccc3n2C1=O | inactive | inactive | inactive | – | inactive | 18.9 µM (active) | 29.9 µM (active) | – | 4.74 µM (active) | inactive | – | inactive | – | – | – | – | – | – | – | –
18 | CC(C)OC(=O)c1cc2c(OCC(O)CNC(C)(C)C)cccc2[nH]1 (stereo not drawn) | inactive | inactive | inactive | – | inactive | 2.66 µM (active) | inactive | inactive | – | inactive | inactive | inactive | – | inactive | – | inactive | – | – | – | –
